Laboratory results reported in PubChem BioAssay AID588676 (Johns Hopkins Ion Channel Center, 2011).
About 3,900 (1.3%) of roughly 310,000 compounds were called active. This is one part of a sample in which actives are shown more often than they occur.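 The calls were made as follows: active = calcium-response B-score plate-corrected more than 3 library SD below zero, starting fluorescence within 5 deviations, no agonist response on first addition; inactive = the rest.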

Each compound was assayed against Mas-related G-protein coupled receptor member X1 (Homo sapiens) (UniProt Q96LB2) (assay: blockade of BAM8-22-evoked MrgX1 calcium response – HEK293 cells, Fluo-4 calcium flux, primary screen (AID 588676;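 as to B-score: peak minus trough fluorescence over baseline after final BAM8-22 challenge near maximal dose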)). Settings: Fluo-4, BAM8-22 antagonism, at 10 µM; hits give low values.
Mas-related G-protein coupled receptor member X1 (Homo sapiens), sequence (Q96LB2 whole entry, looked up): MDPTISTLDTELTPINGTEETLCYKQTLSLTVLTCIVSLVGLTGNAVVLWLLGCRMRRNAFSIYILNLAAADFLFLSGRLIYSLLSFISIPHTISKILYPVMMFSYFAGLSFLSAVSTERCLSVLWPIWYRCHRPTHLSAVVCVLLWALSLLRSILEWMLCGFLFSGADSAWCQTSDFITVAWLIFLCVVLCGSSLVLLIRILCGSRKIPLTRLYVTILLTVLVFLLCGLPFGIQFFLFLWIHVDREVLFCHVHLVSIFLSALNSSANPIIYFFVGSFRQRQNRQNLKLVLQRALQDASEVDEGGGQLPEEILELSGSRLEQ

B-score, active:
Cc1ccc2nc(-c3ccc(NC(=O)CN(C)S(=O)(=O)c4ccccc4)cc3)sc2c1 -4.7
COc1cc(/C=C2/SC(=S)N(Cc3ccccc3)C2=O)cc(OC)c1O -7.51
Cc1cccn2c(=O)c(/C=C3\SC(=S)N(CC(C)C)C3=O)c(NCCCOC(C)C)nc12 -11.6
CCOc1ccc(S(=O)(=O)Nc2ccc(C(=O)NCCCN3CCCC3=O)cc2)cc1 -9
O=C(COc1ccc(Cl)cc1)NC(=S)Nc1ccccc1N1CCOCC1 -5.65
CCN1CCN(CCNC(=O)c2ccc(/C=C3/Sc4ccccc4N(Cc4cccc(C)c4)C3=O)cc2)CC1 -7.53
CC(C)OCCCNc1ncnc2c1[nH]c1ccc(F)cc12 -12
CCc1cc(=O)oc2cc(C)cc(OCC(=O)N3CCC[C@@H]3C(=O)O)c12 -7.63
CCOC(=O)Nc1ccc2c(c1)N(C(=O)CCN1CCN(CCO)CC1)c1ccccc1CC2 -9.01
CN(C)CCn1c(=S)[nH]c2ccc(Cl)cc2c1=O -7.49

B-score, inactive:
CCOC(=O)c1cc(NC(=O)SCC(=O)O)c(C)nc1C
Cc1ccc(S(=O)(=O)N2CCN(S(=O)(=O)N3CCOCC3)CC2)cc1
O=C(Cc1ccc(Br)cc1)N1CCN(c2ccccn2)CC1
COc1ccc(Br)cc1/C=N/n1c(C)nnc1C
CCOc1ccc(CN2CCN(Cc3ccc4cc(F)ccc4n3)CC2CCO)cc1 (stereo unspecified)
Cc1cc2oc(=O)cc(CN3CCN(S(=O)(=O)c4cccs4)CC3)c2cc1C(C)C
N#CCC(=O)NC(=O)NCC1CC1
S=C(NCCc1ccccc1)NCC1CCCO1 (stereo unspecified)
Cc1ccc(S(=O)(=O)Nc2nc3ccccc3s2)cc1[N+](=O)[O-]
CC(=O)c1cc(-c2ccccc2)n(CCC(=O)NC2CCCCCC2)c1C
CC(C)CNC(=S)NC(=O)c1ccc(Cl)cc1
Cc1cc(C)cc(N(CC(=O)NC2CCCC2)C(=O)CCC(=O)Nc2nccs2)c1
C=CCn1cnc2scc(-c3ccccc3)c2c1=O
Cc1ccc(CNC(=O)CCNS(=O)(=O)c2ccc(Br)s2)cc1
Cc1ccc(C(=O)COC(=O)CCN2C(=O)C3C4CCC(C4)C3C2=O)cc1C (stereo unspecified)
Cc1ccc(C(c2nnnn2CS(=O)(=O)c2ccc(C)cc2)N2CCC(C)CC2)cc1 (stereo unspecified)
Cc1cccc(-[n+]2c(-c3cccc(Br)c3)[nH]c3nc4ccccc4nc32)c1
COC(=O)[C@@H]1C[C@@]2(O)[C@@H](O)[C@@H](O)[C@@H](O)C[C@H]2N1Cc1ccc(C)s1
CCN1C(=O)[C@@H]2[C@@H](c3ccc(-c4ccc(OC)cc4)c(OC)c3)N3CCC[C@@]3(C(=O)OC)[C@@H]2C1=O
COc1ccc(C(=O)NCCn2nc(C)cc2C)cc1OC1CCN(C(C)=O)CC1
Cc1cc(C)n(C(=O)c2ccc(C)c(S(=O)(=O)N3CCOCC3)c2)n1
NC(=O)NC(=O)C(OC(=O)CCNS(=O)(=O)c1ccccc1)c1ccccc1 (stereo unspecified)
Cc1ccnc(NC(=O)Cn2ccc([N+](=O)[O-])n2)c1
CC1(C)Cc2cccc(OCC(N)=O)c2O1
COC(=O)c1ccc(NC(=O)CSc2nncn2-c2cccnc2)cc1
O=[N+]([O-])c1ccc2nc(-c3ccccn3)[nH]c2c1
O=C1CCC(C(=O)N2CCCCO2)CN1Cc1cccc(C(F)(F)F)c1 (stereo unspecified)
Cc1cc(N2CCN(S(=O)(=O)c3ccc(C)c(C)c3)CC2)c2ccccc2n1
CCOc1ccc2nc(NC(=O)c3cc([N+](=O)[O-])ccc3N3CCOCC3)sc2c1
CSc1nc2c(c(=O)[nH]1)C(c1cccc(Cl)c1Cl)CC(=O)N2 (stereo unspecified)
COc1ccc(-c2[nH]nc(-c3ccccc3)c2-c2nc3ccccc3[nH]2)cc1
C[C@@H](NC(=O)[C@@H]1Cc2ccccc2CN1)C(=O)NC1CCCC1
O=C(NCc1ccccn1)c1ccc2nc(-c3ccco3)c(-c3ccco3)nc2c1
Cc1ccc2c(CSc3nncs3)cc(=O)oc2c1
CCOC(=O)c1c(N=CN(C)C)c(C#N)c2n1CCCC2
CC(CCc1ccccc1)NC(=O)c1cnc(Cl)c(Cl)c1 (stereo unspecified)
COc1ccc(Nc2nc(-c3cccnc3)nc3ccccc23)cn1
COc1ccc(NC(=O)CN(Cc2ccccc2)S(C)(=O)=O)cc1OC
CCn1c(SCC(=O)Nc2ccc(C)cc2)nc2nc3c(cc2c1=O)CCCC3
O=C(NC1CC1)C1=C[C@H](c2coc3ccccc3c2=O)C[C@H](OCCCCO)O1
Clc1ccc(Nc2ccc3ccccc3n2)cc1
